KDM5B inh – inhibitors of human KDM5B histone demethylase; KDM5B demethylase, FDH-coupled NADH fluorescence (FDH is formaldehyde dehydrogenase); Potency, µM (highest dose often 57.7 µM), most hits filed as inhibitors; 220,000 compounds, 2.6% hits; active = well fitted inhibition curve with a large enough effect; note: nearly all actives have a fitted effect of over 70% in size
Target sequence (Q9UGL1 whole entry, looked up): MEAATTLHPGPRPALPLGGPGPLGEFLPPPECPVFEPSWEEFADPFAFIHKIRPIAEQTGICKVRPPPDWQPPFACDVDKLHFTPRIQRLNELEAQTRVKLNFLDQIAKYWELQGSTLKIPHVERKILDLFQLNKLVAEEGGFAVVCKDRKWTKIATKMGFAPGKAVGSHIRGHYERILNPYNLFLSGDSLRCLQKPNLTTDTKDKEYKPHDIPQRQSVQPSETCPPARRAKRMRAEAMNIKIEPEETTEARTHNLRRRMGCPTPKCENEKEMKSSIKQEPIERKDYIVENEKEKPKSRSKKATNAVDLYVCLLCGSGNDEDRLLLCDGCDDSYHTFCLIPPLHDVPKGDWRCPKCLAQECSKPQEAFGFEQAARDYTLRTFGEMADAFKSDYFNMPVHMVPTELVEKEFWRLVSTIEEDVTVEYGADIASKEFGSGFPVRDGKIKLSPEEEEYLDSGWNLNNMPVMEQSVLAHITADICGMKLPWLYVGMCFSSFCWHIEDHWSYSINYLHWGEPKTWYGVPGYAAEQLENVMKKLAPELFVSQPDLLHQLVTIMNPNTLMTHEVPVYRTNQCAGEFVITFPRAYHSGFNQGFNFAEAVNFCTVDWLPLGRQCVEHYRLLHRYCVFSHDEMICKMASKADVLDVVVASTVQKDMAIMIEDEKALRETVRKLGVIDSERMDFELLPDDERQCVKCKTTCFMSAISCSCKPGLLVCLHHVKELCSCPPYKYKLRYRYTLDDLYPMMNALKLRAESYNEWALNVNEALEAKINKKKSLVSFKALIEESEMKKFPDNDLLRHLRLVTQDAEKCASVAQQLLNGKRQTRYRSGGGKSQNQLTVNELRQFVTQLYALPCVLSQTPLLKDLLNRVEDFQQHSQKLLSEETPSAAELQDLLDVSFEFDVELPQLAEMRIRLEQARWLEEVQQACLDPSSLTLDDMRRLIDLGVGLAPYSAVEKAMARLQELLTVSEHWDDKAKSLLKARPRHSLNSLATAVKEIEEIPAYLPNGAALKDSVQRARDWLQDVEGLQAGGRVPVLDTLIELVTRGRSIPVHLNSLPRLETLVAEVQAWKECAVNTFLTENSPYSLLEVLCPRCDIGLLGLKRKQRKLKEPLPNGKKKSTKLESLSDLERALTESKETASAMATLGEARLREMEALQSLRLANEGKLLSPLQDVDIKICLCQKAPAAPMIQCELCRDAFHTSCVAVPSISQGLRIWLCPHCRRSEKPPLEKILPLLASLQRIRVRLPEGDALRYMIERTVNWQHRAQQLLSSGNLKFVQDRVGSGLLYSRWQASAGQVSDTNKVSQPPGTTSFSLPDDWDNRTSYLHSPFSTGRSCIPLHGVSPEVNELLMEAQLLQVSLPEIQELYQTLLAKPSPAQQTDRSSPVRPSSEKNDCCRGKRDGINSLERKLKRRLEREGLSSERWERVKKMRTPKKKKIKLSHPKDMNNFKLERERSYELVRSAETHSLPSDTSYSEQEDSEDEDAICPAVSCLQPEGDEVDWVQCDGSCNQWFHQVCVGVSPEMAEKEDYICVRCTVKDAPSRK
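Measured: NADH fluorescence change, 30 min, RT. System: KDM5BΔAP 200 nM final, H3K4me3 peptide, α-KG, Fe(II), ascorbate, NAD⁺ plus FDH, pH 7.5 HEPES. Compounds: titrated, 10 min pre-incubation with enzyme.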
A number is an active result. Shown is part of a subset that was picked to be rich in hits.

For CCOC(=O)c1ccc(NC(=O)C2CCCN(c3ncnc4onc(C)c34)C2)cc1 (configuration not stated) the results were KDM5B inh inactive.
For O=c1c2nc(-c3cccnc3)ccc2ncn1-c1ccc(F)cc1F the results were KDM5B inh inactive.
Screening CCOc1cc(-c2noc(-c3nnn4c3COC(c3ccc(F)cc3)C4)n2)ccc1OC (configuration not stated) returned KDM5B inh 25µM.
Cc1oc(-c2ccccc2)nc1CC(=O)NCC1CN(C)CCO1 (configuration not stated) was read as KDM5B inh inactive.
`CCOC(=O)c1sc(-c2ccc3c(c2)OCO3)cc1NC(=O)c1cnccn1` gave KDM5B inh inactive.
`S=C(NCCC(c1ccccc1)c1ccccc1)Nc1ccc(Nc2ccccc2)cc1` gave KDM5B inh inactive.
Screening CCN(CC)c1ccc(/C=N/N(c2ccccc2)c2ccccc2)cc1 returned KDM5B inh inactive.
COCc1ccc(C(=O)N[C@@H]2CCOC[C@H]2OCc2ccccc2)s1 was read as KDM5B inh inactive.
`O=C(N[C@H]1CCOC[C@H]1C1CCOCC1)c1cc(=O)[nH]c2ccc(F)cc12` gave KDM5B inh 22.4µM.
`Cc1ccc(CNC(=O)c2ccc(C)s2)cc1` gave KDM5B inh inactive.
For Cc1ccc(-c2cc(C(=O)N3CCC(Cc4nncn4C(C)C)CC3)c3ccccc3n2)cc1C the results were KDM5B inh 28.2µM.
For CC(C)CCn1nc(C(=O)Nc2ccccc2C(C)(C)C)c2ccccc2c1=O the results were KDM5B inh inactive.
Screening c1ccc(CCNc2nc(-c3c[nH]c4ccccc34)cs2)cc1 returned KDM5B inh inactive.
CCN(C(=O)CN(C)S(=O)(=O)c1cc2c(cc1C)NC(=O)C(C)O2)c1ccc(OC)cc1 (configuration not stated) was read as KDM5B inh inactive.
Cc1noc(C)c1-c1cc2cc(C(C)C)oc2c(-c2c(C)noc2C)n1 was read as KDM5B inh inactive.
`COCCNC(=O)c1cc(-c2ccccc2F)cc2c1OCCN2Cc1cccnc1` gave KDM5B inh 31.6µM.
Screening COC(=O)CC(NC(=O)Cc1ccc(Cl)c(Cl)c1)c1cccs1 (configuration not stated) returned KDM5B inh inactive.
`CN(C)C[C@@H]1CN(c2ncccn2)C[C@H]1NC(=O)c1ccc(Cl)cc1` gave KDM5B inh 28µM.
Cc1cc(F)ccc1NC(=O)c1ccc2c(c1)n(Cc1cccc(F)c1)c(=O)c1ccnn12 was read as KDM5B inh inactive.
For OCCC1CN(CCOc2ccc(F)cc2)CCN1CC1CCCCC1 (configuration not stated) the results were KDM5B inh inactive.
For O=C(Nc1cccc2cccnc12)C1(c2ccccc2)CCC1 the results were KDM5B inh inactive.
`CCn1nc(C(=O)OCC(=O)NC(=O)NCc2ccccc2)c2ccccc2c1=O` gave KDM5B inh inactive.
For CCC(O)c1cc2n(n1)CCN(C(=O)c1ccc(-c3ccccc3)n1C)C2 (configuration not stated) the results were KDM5B inh inactive.
CC(=O)NC1(C)CCN(Cc2ccc(-c3cccc4ncccc34)cc2)C1 (configuration not stated) was read as KDM5B inh 40µM.
`CCOP(=O)(OCC)c1nc(-c2cccs2)oc1NCc1ccccc1` gave KDM5B inh inactive.
`O=C1CC(c2ccccc2)N(C(=O)C2CC2)CCCN(C(=O)c2ccc3ccccc3n2)CCN1` (configuration not stated) gave KDM5B inh inactive.
Screening Cc1noc(-c2ccn3c(CNC(=O)c4ccoc4)nnc3c2)n1 returned KDM5B inh 25µM.
For CCNc1c(NS(=O)(=O)c2ccc(F)cc2)c(=O)oc2ccccc12 the results were KDM5B inh inactive.
`Cc1n[nH]c(C)c1C(N)C(=O)N1CCN(Cc2ccccc2C#N)CC1` (configuration not stated) gave KDM5B inh inactive.
CN1CCOc2c(C(=O)NCC[S+](C)(=O)[O-])cc(-c3ccccc3)cc21 was read as KDM5B inh 32µM.
CCN(CC)CCN1C(=O)C(O)=C(C(=O)c2sc(C)nc2C)C1c1ccc(C(=O)OC)cc1 (configuration not stated) was read as KDM5B inh inactive.
For O=C(CCS(=O)(=O)c1ccc2c(c1)OCCO2)Nc1cccc(F)c1 the results were KDM5B inh inactive.
For O=S(=O)(c1ccc(Sc2nnnn2C2CC2)nc1)N1CCOCC1 the results were KDM5B inh inactive.
For CCOC(=O)Cc1cc(=O)n2[nH]c(NCc3ccc(OC)cc3)nc2n1 the results were KDM5B inh inactive.
CCC(C)NC(=O)Cn1ccn2nc3c(c2c1=O)CCCC3 (configuration not stated) was read as KDM5B inh inactive.
O=C(Nc1ccc(N2CCOCC2)cc1)C1(CCO)CCN(Cc2ccccc2)C1 (configuration not stated) was read as KDM5B inh inactive.
Screening CCCCn1nnc(NCc2ccc(Cl)cc2)n1 returned KDM5B inh inactive.
For COCCn1c(C)nnc1-c1cc(-c2ccnc(C)c2)ccn1 the results were KDM5B inh inactive.
Screening O=C(NCC1Cn2cccc2C(=O)N1Cc1ccccc1)c1cn[nH]c1-c1ccccc1 (configuration not stated) returned KDM5B inh inactive.
Cc1noc(C)c1-c1ncc2c(n1)OCCN(Cc1ccccc1)C2=O was read as KDM5B inh inactive.
`CCNC(=O)NCC1Cn2cccc2CN1C` (configuration not stated) gave KDM5B inh 22µM.
O=C(Cn1ccn2nc(-c3ccccc3)cc2c1=O)NCc1ccc2c(c1)OCO2 was read as KDM5B inh inactive.
Screening CC1(C)[C@H]2CC[C@@H](CNC(=O)N3CCCC3)[C@@H]1C2 returned KDM5B inh inactive.
For Cn1cc(S(=O)(=O)c2ccc(F)cc2)c(=O)c2ccccc21 the results were KDM5B inh inactive.
`COC(=O)CNC(=O)c1cc(-c2cnccc2Cl)c2cccn2n1` gave KDM5B inh inactive.
`O=[N+]([O-])c1cc(S(=O)(=O)Nc2ccc(Cl)cc2)ccc1N/N=C/c1ccccc1` gave KDM5B inh inactive.
Screening O=C(c1cccc(S(=O)(=O)N2CCOCC2)c1)N(Cc1ccco1)C1CC1 returned KDM5B inh inactive.
Screening CN(Cc1ccsc1)C(=O)C1CC=CCC1c1nc2ccccc2s1 (configuration not stated) returned KDM5B inh inactive.
`COc1ccc2c(C)c(CCC(=O)Nc3c(C)cccc3C)c(=O)oc2c1` gave KDM5B inh inactive.
Screening Cc1ccc(S(=O)(=O)N2CCCN(C(=O)C3CC(=O)Nc4cc(F)ccc43)CC2)cc1 (configuration not stated) returned KDM5B inh inactive.
For O=C([C@H]1CCC[C@@H](O)C1)N1CCN(c2ccc3nccn3n2)CC1 the results were KDM5B inh 28µM.
Screening Cc1cnn(C(C)c2nc(-c3cccnn3)no2)c1 (configuration not stated) returned KDM5B inh inactive.
CC(=O)c1ccc(NC(=O)COC(=O)Cc2cccc3ccccc23)cc1 was read as KDM5B inh inactive.
Screening COCCCNc1ncnc2sc3c(c12)CCN(Cc1cccnc1)C3 returned KDM5B inh inactive.
Screening C=CCN(Cc1ccc(F)cc1)C1CCCC1 returned KDM5B inh inactive.
For O=C(CC1(C(=O)O)CCCCCC1)Nc1ccccc1CO the results were KDM5B inh inactive.
Screening CN(C)Cc1nnc(C2CCN(C(=O)c3nc(N)nc4c3CCCC4)CC2)n1C returned KDM5B inh 25.1µM.
`CC1(CCCCN2CCOCC2)COc2ccc(C(=O)Nc3ccc4[nH]ccc4c3)cc2N1` (configuration not stated) gave KDM5B inh inactive.
`Cc1c(-c2ccc(F)cc2)[nH]c2ccc(CNC(=O)c3n[nH]c4c3CCCC4)cc12` gave KDM5B inh 10µM.
CN(Cc1cccnc1)c1nc2c(c(=O)[nH]1)CCN(Cc1ccc(F)cc1Cl)CC2 was read as KDM5B inh inactive.
For CC(C)NC(=O)c1ccc2c(c1)N(Cc1cccc(Cl)c1)C(=O)c1ccccc1S2=O (configuration not stated) the results were KDM5B inh inactive.
For CSCC(=O)N[C@H]1CCN2C(=O)c3ccccc3NC(=O)[C@H]12 the results were KDM5B inh inactive.

Source: PubChem (National Center for Advancing Translational Sciences (NCATS))
